Among the test systems are SR leukemia; RPMI-8226 leukemia; OVCAR-8 ovarian; OVCAR-5 ovarian; SK-OV-3 ovarian; IGROV1 ovarian; OVCAR-3 ovarian; HS 578T breast; NCI/ADR-RES ovarian; T-47D breast; BT-549 breast; MDA-MB-435 melanoma; MCF7 breast; HCT-116 colon; HCC-2998 colon; KM12 colon; SW-620 colon; OVCAR-4 ovarian.
What all share (test): NCI-60 one-dose screen, 48 h (100 = growth as untreated, 0 = no growth, -100 = all killed)
Holding throughout (settings): 10 µM unless noted

Compounds without any hit were thinned out: in the full panel of roughly 83,000, 20% have a hit.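 Single-concentration screen, 48 h exposure, 96-well plates. Endpoint: percent growth. Below 10 = active.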 A number with no mark means an inactive call. Active and inactive are the calls of the source.

Take `Brc1ccccc1/C=N/Nc1nc(N/N=C/c2ccccc2Br)nc(N2CCOCC2)n1`: the growth in the test with SR leukemia is 63.9%; with RPMI-8226 leukemia, 65%; with OVCAR-8 ovarian it was 96.6%; in the test with OVCAR-5 ovarian, 111%; with SK-OV-3 ovarian it was 114%; with IGROV1 ovarian, 89.7%. For the same molecule, the growth in the test with OVCAR-3 ovarian is 85.2%; with HS 578T breast, 114%; in the test on NCI/ADR-RES ovarian, 91.5%; in the test with T-47D breast, 79%; with BT-549 breast, 107%; with MDA-MB-435 melanoma it was 97.7%. Besides, the growth in the test on MCF7 breast was 85.2%; with HCT-116 colon, 97.5%; in the test on HCC-2998 colon, 70.9%; in the test on KM12 colon, 89.1%.

Consider `CCCCCc1ccc(S(=O)(=O)Nc2cccc(-c3csc(NC(=O)CNCCN(C)C)n3)c2)cc1`, for which the growth in the test on SR leukemia was 22.2%; in the test with RPMI-8226 leukemia, 30.3%; with OVCAR-8 ovarian, 95.7%; with OVCAR-5 ovarian, 110%; in the test with SK-OV-3 ovarian, 109%; in the test on IGROV1 ovarian, 87.9%. The growth in the test with OVCAR-3 ovarian was 87.7%; in the test with HS 578T breast, 90.9%; with NCI/ADR-RES ovarian it was 73.1%; with T-47D breast, 68.3%; in the test with BT-549 breast it was 104%; in the test with MDA-MB-435 melanoma, 90.1%. For the same molecule, the growth is 87.3% in the test on SW-620 colon; 41.3% with MCF7 breast; 55.4% in the test with HCT-116 colon; 16.2% in the test on HCC-2998 colon; 90.2% in the test on KM12 colon.

For the molecule `CCNC(=O)N1CCc2cc(OC)c(OCCc3ccc(OC)nc3)cc2C1c1ccc(OC)cc1C` (configuration not stated), the growth was 10.9% in the test with SR leukemia; 31.4% with RPMI-8226 leukemia; 42.4% in the test on OVCAR-8 ovarian; 51% with OVCAR-5 ovarian; 54.6% with SK-OV-3 ovarian; 33.8% in the test with IGROV1 ovarian. The growth with HS 578T breast was 29.8%; with NCI/ADR-RES ovarian it was 23.5%; in the test with T-47D breast, 49%; in the test on BT-549 breast, 29.2%; with MDA-MB-435 melanoma it was 15%; in the test with SW-620 colon, 16%. Besides, the growth in the test on MCF7 breast is 22.2%; in the test on HCT-116 colon, 14.4%; with HCC-2998 colon, 42.8%; in the test on KM12 colon it was 21.2%.

Take `CCOC(=O)c1c(NC(=O)c2ccccc2C(F)(F)F)sc2c1CCC(=O)C2`: the growth with SR leukemia was 24.2%; with RPMI-8226 leukemia, -6.12% (active); in the test on OVCAR-8 ovarian, 37.9%; in the test with OVCAR-5 ovarian, 21%; in the test on SK-OV-3 ovarian, 99.7%; in the test with IGROV1 ovarian, 29%. Further, the growth in the test with OVCAR-3 ovarian is 12.4%; with HS 578T breast it was 36.3%; in the test on NCI/ADR-RES ovarian, 10.7%; in the test on T-47D breast, 15%; with BT-549 breast, 11.1%; in the test on MDA-MB-435 melanoma, 72.6%. Also, the growth in the test on SW-620 colon is 14.9%; in the test with MCF7 breast, 78.5%; in the test with HCT-116 colon it was 11%; in the test with HCC-2998 colon it was 65.2%; with KM12 colon, 7.7% (active).

For the molecule `N#Cc1c(-c2cccs2)cc(-c2cnccn2)nc1SCC(=O)c1ccc(F)cc1`, the growth is 81.3% in the test on SR leukemia; 97.7% with RPMI-8226 leukemia; 99.5% in the test on OVCAR-8 ovarian; 88% with OVCAR-5 ovarian; 104% in the test with SK-OV-3 ovarian; 78.1% in the test on IGROV1 ovarian. Also, the growth in the test on OVCAR-3 ovarian is 118%; in the test with HS 578T breast it was 94.2%; in the test with NCI/ADR-RES ovarian it was 96.4%; in the test with T-47D breast, 106%; with MDA-MB-435 melanoma it was 93.3%; with SW-620 colon, 96.7%. The growth in the test on MCF7 breast is 85.7%; in the test with HCT-116 colon it was 96.6%; in the test with HCC-2998 colon it was 117%; with KM12 colon, 99%.

Take `CC(=O)N1N=C(c2cccc(-n3cccc3)c2)CC1c1cccc(F)c1` (configuration not stated): the growth is 96.2% with SR leukemia; 93.7% in the test on RPMI-8226 leukemia; 98.2% in the test on OVCAR-8 ovarian; 95.8% with OVCAR-5 ovarian; 101% in the test on OVCAR-4 ovarian; 97.3% in the test on SK-OV-3 ovarian. Besides, the growth is 96.9% with IGROV1 ovarian; 91% in the test on HS 578T breast; 95.9% in the test on NCI/ADR-RES ovarian; 89% in the test on T-47D breast; 126% in the test with BT-549 breast; 102% with MDA-MB-435 melanoma. Besides, the growth in the test on MCF7 breast is 75.1%; with HCT-116 colon it was 92.5%; with HCC-2998 colon, 106%; in the test with KM12 colon, 103%.

Consider `Cc1cccc(/C=C/C(=O)Nc2ncc(Cc3cccc(C)c3)s2)c1`, for which the growth with SR leukemia was 6.46% (active); in the test with RPMI-8226 leukemia, 19.1%; in the test on OVCAR-8 ovarian, 24.3%; with OVCAR-5 ovarian it was 40.6%; in the test on OVCAR-4 ovarian it was 45.6%; in the test on SK-OV-3 ovarian, 30%. The growth was 32.5% with IGROV1 ovarian; 14.2% in the test on HS 578T breast; 18.3% in the test with NCI/ADR-RES ovarian; 32.7% in the test on T-47D breast; 66.6% with BT-549 breast; -70.2% (active) with MDA-MB-435 melanoma. For the same molecule, the growth in the test with MCF7 breast was 15.1%; in the test with HCT-116 colon, 23.1%; with HCC-2998 colon it was 34.8%; with KM12 colon, 6.43% (active).

In the case of `COc1ccc(-n2c(SCc3nnc(NC(=O)c4ccc(Br)cc4)s3)nc3cc(OC)c(OC)cc3c2=O)cc1`, the growth with SR leukemia is 101%; with RPMI-8226 leukemia, 104%; with OVCAR-8 ovarian, 94.9%; in the test with OVCAR-5 ovarian it was 95.5%; with SK-OV-3 ovarian, 108%; with IGROV1 ovarian, 102%. Also, the growth is 99% with HS 578T breast; 78.8% in the test with NCI/ADR-RES ovarian; 112% in the test with T-47D breast; 137% in the test on BT-549 breast; 87.5% in the test with MDA-MB-435 melanoma; 95.7% in the test with SW-620 colon. Also, the growth in the test on MCF7 breast was 85.6%; with HCT-116 colon, 96.2%; with HCC-2998 colon, 88.2%; in the test with KM12 colon, 90.6%.

In the case of `CS(=O)(=O)c1ncc(-c2ccccc2)cn1`, the growth is 70.9% in the test on SR leukemia; 108% in the test on RPMI-8226 leukemia; 99.3% with OVCAR-8 ovarian; 103% in the test with OVCAR-5 ovarian; 108% with SK-OV-3 ovarian; 99.5% in the test on IGROV1 ovarian. Moreover, the growth was 90.7% in the test on OVCAR-3 ovarian; 111% in the test with HS 578T breast; 103% in the test with NCI/ADR-RES ovarian; 94.4% in the test on T-47D breast; 93.4% in the test with BT-549 breast; 95.2% in the test with MDA-MB-435 melanoma. Besides, the growth is 113% in the test with SW-620 colon; 91.9% with MCF7 breast; 96.9% with HCT-116 colon; 104% in the test with HCC-2998 colon; 100% with KM12 colon.

These data come from PubChem BioAssay (NCI).
